Experimental data as given in PubChem BioAssay (Tox21).
Records with an inconclusive call do not appear. A call without a number means that no potency is given here. The source made the active and inactive calls. Unless noted, the call rests on the fitted dose curve; in most records, active means well fitted curve in the direction sought with a large enough effect in the repeat runs; inconclusive means weak or mixed curves; inactive means no such curve, though single readings can be large; an effect the other way counts as inactive or inconclusive.

Tests used:
[1] = A CellTox Green Cytotoxicity Assay to monitor cytotoxicity in HepG2 cells - 8 hour (AID 1224890); further: nearly all actives have a fitted effect of over 45% in size; further: potency means the concentration at half of the fitted maximal effect
In short: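 Using 1536-well format, dye-containing HepG2 suspension was seeded, allowed 5 h at 37 C/5% CO2, dosed by pintool with compounds, positive and negative controls, and imaged for fluorescence across 40 h.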

[2] = qHTS assay to identify small molecule antagonists of the estrogen receptor alpha (ER-alpha) signaling pathway using the BG1 cell line in the presence of 0.1 nM 17-beta-estradiol - cell viability counter screen (AID 1259241); further: nearly all actives have a fitted effect of over 40% in size; further: potency means the concentration at half of the fitted maximal effect
In short: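 Estradiol-stimulated (0.1 nM) VM7Luc4E2 cells exposed to compounds 22 hr; viability measured by fluorescence of cleaved CellTiter-Fluor substrate after 30 min.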

[3] = qHTS assay to identify small molecule antagonists of the androgen receptor (AR) signaling pathway using the MDA cell line in the presence of 0.5 nM R1881 - cell viability counter screen (AID 1259242); further: nearly all actives have a fitted effect of over 45% in size; further: potency means the concentration at half of the fitted maximal effect
In short: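 Viability of MDA-kb2 cells was multiplexed with the luciferase AR readout; after 16 hr with compounds and R1881 at 0.5 nM final, CellTiter-Fluor fluorescence was recorded.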

[4] = qHTS assay to identify small molecule phospholipidosis (PLD) inducers (AID 1259344; active means well fitted curve in the direction sought with a large enough effect; an effect the other way counts as inactive or inconclusive)
In short: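 Quantitative HTS in HepG2: compound plus LipidTOX Red dye for 24 h, paraformaldehyde fixation with Hoechst 33342, widefield high-content imaging; amiodarone as positive and DMSO as negative control.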

[5] = qHTS assay to identify small molecule HDAC inhibitors (AID 1259364);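 further: wild-type HCT-116 cells with endogenous class I/II HDAC activity; top concentration of the series differs between compounds; nearly all actives have a fitted effect of over 45% in size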
In short: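 Read-out: luminescence of HDAC-Glo I/II reagent, 30 min RT, reflecting class I/II deacetylase activity in whole HCT-116 cells pre-exposed 2 h to DMSO-dissolved compounds.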

[6] = qHTS assay to identify small molecule HDAC inhibitors - cell viability counter screen (AID 1259365); further: nearly all actives have a fitted effect of over 50% in size; further: potency means the concentration at half of the fitted maximal effect
In short: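 After overnight seeding at 1,500 cells per well, wild-type HCT-116 cultures took up compounds in DMSO for 2hr at 37 C. Viable cell content came from luminescence with CellTiter-Glo.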

[7] = qHTS assay to identify small molecule agonists of the sonic hedgehog signaling (Shh) pathway - cell viability counter screen (AID 1259366); further: nearly all actives have a fitted effect of over 50% in size; further: potency means the concentration at half of the fitted maximal effect
In short: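 Same-well cytotoxicity read. Gli1-Luc reporter 3T3 cells; compounds 24hr, 37C/5% CO2; CellTiter-Fluor fluorescence.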

[8] = qHTS assay to identify small molecule antagonists of the sonic hedgehog signaling (Shh) pathway - cell viability counter screen (AID 1259367); further: nearly all actives have a fitted effect of over 55% in size; further: potency means the concentration at half of the fitted maximal effect
In short: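 Seed 3T3 Gli1-Luc cells at 2,000 per well; incubate 4 hr; add compound in DMSO, then conditioned medium; incubate at 37C with 5% CO2; add CellTiter-Fluor after 23 hr; read fluorescence 1 hr later.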

[9] = qHTS assay to identify small molecule agonists of the sonic hedgehog signaling (Shh) pathway (AID 1259368; calls by dose curve;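 further: NIH/3T3-derived 3T3Gli1-Luc cells carrying a stable Gli1-driven firefly luciferase reporter; series mostly up to about 92 µM; nearly all actives have a fitted effect of over 15% in size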)
In short: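 A Gli1 transcriptional response element controlled firefly luciferase in 3T3Gli1-Luc cells. Compounds and a positive control were added 4 hr after plating, and cells were incubated a further 24 hr at 37 C before luminescence detection.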

[10] = molecular target: Estrogen receptor beta (Homo sapiens) (UniProt Q92731); assay: qHTS assay to identify small molecule agonists of the estrogen receptor beta (ER-beta) signaling pathway (AID 1259377; active means well fitted activation curve with a large enough effect in the signal ratio in the repeat runs, not every such curve was filed as active; the % refers to the signal ratio)
In short: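 Read-out: beta-lactamase FRET fluorescence. Cell line: ER-beta-UAS-bla HEK293T in 2% charcoal-stripped FBS. Exposure: 16 hr at 37C. Substrate step: 2 h at room temperature.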

[11] = qHTS assay to identify small molecule agonists of the androgen receptor (AR) signaling pathway in the presence of an antagonist - cell viability counter screen (AID 1259379); further: nearly all actives have a fitted effect of over 25% in size; further: potency means the concentration at half of the fitted maximal effect
In short: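 Seed MDA-kb2 at 3,000 cells/well; incubate 5 hr, 37C, 0% CO2. Add nilutamide to 3.0uM final, then pin compounds at 15 concentrations. Incubate 16 hr. Add CellTiter-Fluor at 15 hr, read fluorescence after 1 hr.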

[12] = qHTS assay to identify small molecule agonists of the estrogen receptor beta (ER-beta) signaling pathway - cell viability counter screen (AID 1259380); further: nearly all actives have a fitted effect of over 30% in size; further: potency means the concentration at half of the fitted maximal effect
In short: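 CellTiter-Glo read, 30 min RT, same wells as bla assay; cells ER-beta-UAS-bla HEK293T; 16 hr compound, 37C; medium 2% charcoal-stripped FBS.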

[13] = qHTS assay to identify small molecule antagonists of the estrogen receptor beta (ER-beta) signaling pathway - cell viability counter screen (AID 1259382); further: series mostly up to about 92 µM; nearly all actives have a fitted effect of over 55% in size
In short: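 In this multiplexed counter screen, cells were seeded at 2,000 per well in medium with 2% charcoal-stripped FBS and incubated 6 hr before compound and 1nM final E2 were added. Sixteen hours later, ATP-based luminescence reported viability.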

[14] = qHTS assay to identify small molecule antagonists of the sonic hedgehog signaling (Shh) pathway (AID 1259369; calls by dose curve; further: nearly all actives have a fitted effect of over 45% in size)
In short: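 For antagonist detection, the reporter line received test compounds together with conditioned medium, incubated 24hr at 37 C, 5% CO2, then luminescence was recorded following 30min room-temperature luciferase reagent incubation.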

[15] = molecular target: Estrogen receptor beta (Homo sapiens) (UniProt Q92731); assay: qHTS assay to identify small molecule antagonists of the estrogen receptor beta (ER-beta) signaling pathway (AID 1259378; active means well fitted inhibition curve with a large enough effect in the signal ratio in the repeat runs, not every such curve was filed as active; the % refers to the signal ratio)
In short: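 ER-beta-UAS-bla HEK293T cells in 2% charcoal-stripped FBS medium treated with compound plus 1nM final 17-beta-estradiol for 16 hr at 37C. Beta-lactamase reporter read by FRET substrate fluorescence after 2 hours at room temperature.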

[16] = molecular target: Estrogen receptor (Homo sapiens) (UniProt P03372); assay: qHTS assay to identify small molecule agonists of the estrogen receptor alpha (ER-alpha) signaling pathway in the presence of an antagonist (AID 1259383; calls by dose curve; further: top concentration of the series differs between compounds; nearly all actives have a fitted effect of over 15% in size)
In short: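 Stably transfected VM7Luc4E2 reporter cells, kept 5 days in charcoal-stripped serum, received ICI-182,780 at 10.0nM final before compound addition. Following 22hr incubation at 37C and 5% CO2, luciferase signal was read by luminescence.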

[17] = qHTS assay to identify small molecule agonists or antagonists of the thyroid stimulating hormone receptor (TSHR) signaling pathway - wild type cell line counter screen (AID 1259384; calls by dose curve)
In short: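 Wild-type Hek293 cells, 800/well, 18 h at 37C, then compound with Ro20-1724 for 30 min RT. cAMP by HTRF (cAMP-d2/anti-cAMP cryptate), 1 h RT, fluorescence read. 15 concentrations, triplicates.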

[18] = molecular target: Estrogen receptor (Homo sapiens) (UniProt P03372); assay: qHTS assay to identify small molecule antagonists of the estrogen receptor alpha (ER-alpha) signaling pathway using the BG1 cell line in the presence of 0.1 nM 17-beta-estradiol (AID 1259244); further: nearly all actives have a fitted effect of over 50% in size
In short: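 Estradiol at 0.1 nM (final) stimulates the endogenous ER-alpha of VM7Luc4E2 cells carrying an ERE-driven luciferase; compounds are co-incubated 22 h at 37C and luciferase output quantified by luminescence.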

[19] = molecular target: Androgen receptor (Homo sapiens) (UniProt P10275); assay: qHTS assay to identify small molecule antagonists of the androgen receptor (AR) signaling pathway using the MDA cell line in the presence of 0.5 nM R1881 (AID 1259243); further: nearly all actives have a fitted effect of over 50% in size
In short: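 Reporter cells cultured without CO2 receive test chemicals, then 0.5 nM R1881 final; after 16 hr at 37C, ONE-Glo is added and light output recorded.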

[20] = molecular target: Androgen receptor (Homo sapiens) (UniProt P10275); assay: qHTS assay to identify small molecule agonists of the androgen receptor (AR) signaling pathway in the presence of an antagonist (AID 1259381; calls by dose curve; further: nearly all actives have a fitted effect of over 15% in size)
In short: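 Test compounds at 15 concentrations were incubated for 16hr with MDA-kb2 reporter cells in presence of 3.0uM nilutamide (final). Signal: ONE-Glo luciferase luminescence.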

Sequence of Estrogen receptor (Homo sapiens) (P03372 whole entry, looked up): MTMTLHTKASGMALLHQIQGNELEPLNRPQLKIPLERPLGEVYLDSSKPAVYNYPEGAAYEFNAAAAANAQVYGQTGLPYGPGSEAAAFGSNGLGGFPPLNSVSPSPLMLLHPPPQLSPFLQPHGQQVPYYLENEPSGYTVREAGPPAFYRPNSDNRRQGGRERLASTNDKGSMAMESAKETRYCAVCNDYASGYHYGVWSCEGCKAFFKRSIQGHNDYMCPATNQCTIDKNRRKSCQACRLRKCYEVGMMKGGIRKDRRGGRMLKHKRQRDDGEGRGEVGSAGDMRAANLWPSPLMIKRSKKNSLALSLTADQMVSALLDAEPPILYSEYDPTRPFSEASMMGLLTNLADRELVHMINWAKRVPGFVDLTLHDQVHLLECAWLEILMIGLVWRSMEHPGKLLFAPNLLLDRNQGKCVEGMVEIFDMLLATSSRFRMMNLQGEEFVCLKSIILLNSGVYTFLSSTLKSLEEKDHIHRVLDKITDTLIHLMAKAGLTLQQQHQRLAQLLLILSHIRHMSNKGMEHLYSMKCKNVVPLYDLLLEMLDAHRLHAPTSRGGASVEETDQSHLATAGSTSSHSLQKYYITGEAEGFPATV
Sequence of Estrogen receptor beta (Homo sapiens) (Q92731 whole entry, looked up): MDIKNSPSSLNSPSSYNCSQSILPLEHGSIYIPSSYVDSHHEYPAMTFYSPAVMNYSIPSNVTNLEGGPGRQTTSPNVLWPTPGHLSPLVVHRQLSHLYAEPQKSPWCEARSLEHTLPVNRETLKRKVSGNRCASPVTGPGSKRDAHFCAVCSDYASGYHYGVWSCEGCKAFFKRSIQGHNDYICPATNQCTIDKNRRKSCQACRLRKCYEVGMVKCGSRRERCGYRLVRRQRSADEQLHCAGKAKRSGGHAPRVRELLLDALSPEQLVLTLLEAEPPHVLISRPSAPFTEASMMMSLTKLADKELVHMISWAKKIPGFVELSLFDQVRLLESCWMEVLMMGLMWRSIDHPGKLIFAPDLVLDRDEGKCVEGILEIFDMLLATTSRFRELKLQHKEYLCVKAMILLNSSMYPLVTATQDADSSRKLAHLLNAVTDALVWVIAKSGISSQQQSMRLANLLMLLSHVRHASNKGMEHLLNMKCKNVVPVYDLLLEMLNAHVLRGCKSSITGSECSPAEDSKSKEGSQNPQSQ
Sequence of Androgen receptor (Homo sapiens) (P10275 whole entry, looked up): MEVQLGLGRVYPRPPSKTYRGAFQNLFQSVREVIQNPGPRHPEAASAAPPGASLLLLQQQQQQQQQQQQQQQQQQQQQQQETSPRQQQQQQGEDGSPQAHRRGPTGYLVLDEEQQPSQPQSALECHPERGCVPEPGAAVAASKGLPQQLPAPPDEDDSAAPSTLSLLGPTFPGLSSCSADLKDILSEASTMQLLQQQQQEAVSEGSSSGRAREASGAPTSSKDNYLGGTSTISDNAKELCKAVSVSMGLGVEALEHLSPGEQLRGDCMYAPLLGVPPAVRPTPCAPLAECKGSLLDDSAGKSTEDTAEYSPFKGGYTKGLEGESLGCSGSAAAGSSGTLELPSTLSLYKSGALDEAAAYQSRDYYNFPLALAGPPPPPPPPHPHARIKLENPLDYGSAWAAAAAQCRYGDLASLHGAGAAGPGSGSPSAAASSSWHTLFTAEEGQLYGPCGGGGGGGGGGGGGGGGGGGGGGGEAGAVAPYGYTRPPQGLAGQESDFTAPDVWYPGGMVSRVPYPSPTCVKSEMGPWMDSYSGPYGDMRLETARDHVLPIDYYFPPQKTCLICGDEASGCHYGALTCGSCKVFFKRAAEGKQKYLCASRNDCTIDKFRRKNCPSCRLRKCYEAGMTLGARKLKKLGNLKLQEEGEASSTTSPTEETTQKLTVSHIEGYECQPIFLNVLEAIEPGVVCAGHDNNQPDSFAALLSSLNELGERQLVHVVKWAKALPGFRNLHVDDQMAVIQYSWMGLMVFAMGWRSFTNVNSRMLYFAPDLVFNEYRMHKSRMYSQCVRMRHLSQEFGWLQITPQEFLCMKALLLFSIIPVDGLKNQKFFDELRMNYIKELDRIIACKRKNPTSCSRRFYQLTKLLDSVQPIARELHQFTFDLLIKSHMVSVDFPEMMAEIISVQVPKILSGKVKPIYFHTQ

| SMILES | Potency [1] | Potency [2] | Potency [3] | Potency [4] | Potency [5] | Potency [6] | Potency [7] | Potency [8] | Potency [9] | Potency [10] | Potency [11] | Potency [12] | Potency [13] | Potency [14] | Potency [15] | Potency [16] | Potency [17] | Potency [18] | Potency [19] | Potency [20] |
| --- | --- | --- | --- | --- | --- | --- | --- | --- | --- | --- | --- | --- | --- | --- | --- | --- | --- | --- | --- | --- |
| CC(C)Cc1ccc(CC(=O)O)cc1 | 21.3 µM (active) | inactive | inactive | inactive | inactive | inactive | inactive | inactive | inactive | inactive | inactive | inactive | inactive | – | – | – | – | – | – | – |
| CC(C)c1ccc(C#N)cc1 | inactive | inactive | inactive | – | inactive | inactive | inactive | inactive | inactive | inactive | inactive | inactive | inactive | inactive | inactive | inactive | inactive | – | – | – |
| O=S(=O)(O)CO | inactive | inactive | inactive | – | inactive | inactive | inactive | inactive | inactive | – | inactive | inactive | inactive | inactive | – | – | – | – | – | – |
| CCN(CC)CCOC(=O)C(c1ccccc1)c1ccccc1 | inactive | inactive | inactive | inactive | inactive | inactive | inactive | inactive | inactive | inactive | inactive | – | inactive | inactive | inactive | – | inactive | – | – | – |
| O=C(O)c1cccc(Oc2ccccc2)c1 | inactive | inactive | inactive | – | inactive | inactive | inactive | inactive | inactive | – | inactive | inactive | inactive | inactive | – | inactive | inactive | – | – | – |
| CC1CCc2nccnc21 (stereo unspecified) | inactive | inactive | inactive | – | inactive | inactive | inactive | inactive | inactive | inactive | inactive | inactive | inactive | inactive | inactive | inactive | – | – | – | – |
| O=c1[nH]c2cc(C(F)(F)F)c(N3CCOCC3)cc2n(CP(=O)(O)O)c1=O | inactive | inactive | inactive | inactive | inactive | inactive | inactive | inactive | inactive | – | inactive | inactive | inactive | inactive | inactive | inactive | – | – | – | – |
| Cc1c(C2(c3cc(Br)c(O)c(Br)c3C)OS(=O)(=O)c3ccccc32)cc(Br)c(O)c1Br | inactive | 13.3 µM (active) | 10.5 µM (active) | – | – | 4.2 µM (active) | 9.4 µM (active) | 10.5 µM (active) | inactive | – | 14.9 µM (active) | 23.6 µM (active) | – | – | inactive | – | – | – | – | – |
| CNC1CCCN(c2c(F)cc3c(=O)c(C(=O)O)cn(C4CC4)c3c2OC)C1 (stereo unspecified) | inactive | inactive | – | inactive | inactive | inactive | inactive | inactive | inactive | inactive | inactive | inactive | inactive | inactive | inactive | inactive | inactive | inactive | – | – |
| O=C(O)CN1C(=O)c2cccc3cccc(c23)C1=O | inactive | inactive | inactive | – | inactive | inactive | inactive | inactive | inactive | – | inactive | inactive | inactive | inactive | – | – | inactive | – | – | – |
| CC(C)C1CCC(C(=O)N[C@H](Cc2ccccc2)C(=O)O)CC1 (stereo partly specified) | inactive | inactive | – | inactive | – | inactive | inactive | inactive | inactive | inactive | inactive | inactive | inactive | inactive | inactive | inactive | inactive | inactive | – | – |
| O=S(=O)(Cl)c1c(Cl)cccc1Cl | inactive | inactive | – | – | – | inactive | – | inactive | inactive | inactive | inactive | inactive | inactive | – | inactive | inactive | inactive | inactive | inactive | inactive |
